PriA SSB inh: K. pneumoniae PriA-SSBct interaction inhibition | AlphaScreen SSBct-PriA binding, biotinylated peptide | inhibition, % at 33 µM | 0.6% of 430,000 active; in the data active means inhibition mostly above about 37%, no sharp cut-off; inactive means mostly below about 20%
ugtP null kill: growth inhibition of S. aureus ugtP deletion strain; 0.54% of 330,000 active; AID 1259309; S. aureus RN4220 ugtP deletion, OD600 growth, 16 h; growth inhibition, % (no concentration beside the values); in the data active means growth inhibition above about 68%
RN4220 kill: S. aureus RN4220 growth inhibition. OD600, 16 h. inhibition, % (concentration not given with the values). 0.33% of 330,000 active. AID 1259311; in the data active means inhibition above about 85%
VHR inh abs: DUSP3 (human) phosphatase inhibition; P51452; recombinant VHR phosphatase, pNPP absorbance; inhibition, % at 13.3 µM; 0.52% of 290,000 active; AID 1654; in the data active means inhibition above about 50%
Target sequence (P51452 whole entry, looked up): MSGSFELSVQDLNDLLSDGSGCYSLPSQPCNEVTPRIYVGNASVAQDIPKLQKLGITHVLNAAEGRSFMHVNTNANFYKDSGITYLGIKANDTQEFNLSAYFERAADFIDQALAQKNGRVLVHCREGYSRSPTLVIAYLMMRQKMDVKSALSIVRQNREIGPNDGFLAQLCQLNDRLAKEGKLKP
CCHFV vOTU inh: CCHFV vOTU protease inhibition | AID 651958 | inhibition, % at 11.5 µM | 0.55% of 370,000 active | Pep-AMC fluorescence; in the data active means inhibition above about 30%
Hits are given with their value; n = inactive; x = no result given; ! = not active in a repeat. Rows were chosen to be rich in hits. Some 1.5% of all compounds tested hit in one or more screens of this group.

SMILES	PriA SSB inh	ugtP null kill	RN4220 kill	VHR inh abs	CCHFV vOTU inh
CCc1ccccc1NC1=NCC(=O)N1Cc1ccc(OC)cc1	n	n	n	n	n
O=[N+]([O-])c1ccc(C=Nc2cccc3ccccc23)s1	53	97	98	n	x
CCCNC(=O)c1ccc2nc(N)sc2c1	87	x	x	x	x
NC(=S)NN=Cc1nccc2ccccc12	78	n	n	x	n
NC1=NCC(Cc2ccc(O)cc2)N1CCCCC1CCCCC1 (centres undefined)	x	100	101	x	x
Cc1ccc(C=NNC(=O)Cc2c(F)cccc2Cl)s1	n	n	n	x	x
COc1ccccc1-n1c(C)cc(SC)c(C(C)=O)c1=S	n	n	n	52	n
Cc1cc(C)n(-c2nc(-c3cccc(Cl)c3)cs2)n1	n	88	n	n	n
CN1c2ccsc2C(=NNc2ccccc2)CS1(=O)=O	n	96	n	x	x
COc1ccc(Nc2cc(C)nc(N3CCN(C(=O)CCCc4ccccc4)CC3)n2)cc1	n	x	x	x	x
CC(C)(C)C(=O)NC(=S)NNC(=O)c1ccc(-c2ccccc2)cc1	n	n	92	n	x
CCC(NC(=O)c1ccccc1NC(=O)c1ccccc1)C(=O)OC (centres undefined)	52	n	n	n	n
Cc1ccc2c(COC(=O)c3ccccc3Br)cc(=O)oc2c1	n	n	n	60	n
CC(=O)N(CCN(C)C)c1nc2c(C)cccc2s1	n	x	x	x	x
Cc1ccc(-c2ccc(/C=C3/N=C(c4cccs4)OC3=O)o2)cc1Cl	n	x	x	x	x
Cc1cc(C)n(CC(=O)NC2C(=O)N3C(C(=O)O)=C(CSc4nnc(C)s4)CSC23)n1 (centres undefined)	n	100	100	n	n
COc1ccccc1-c1nc(S[C@@H](C(C)=O)C(=O)N(C)C)c2c(=O)n(C)c(=O)n(C)c2n1	n	x	x	x	x
O=C(Cn1nc(C2CC2)n(-c2ccccc2)c1=O)Nc1ccccc1C(F)(F)F	n	x	x	x	x
COc1ccccc1OCC(O)Cn1nc(C)cc1C (centres undefined)	n	n	n	x	n
O=C(Nc1nccs1)c1cn(Cc2cccc(F)c2)nc1OCc1cccc(F)c1	n	x	x	x	x
CCOC(=O)N1CCN(C[C@H](O)COc2ccc(Cl)cc2)CC1	n	x	x	x	x
O=S(=O)(NC1CCCCC1N1CCC(O)CC1)c1ccccc1 (centres undefined)	n	n	n	58	n
Cc1cn2c(=O)c(C(=O)NCc3cccs3)cnc2s1	n	x	x	x	x
CC1(C)CNc2cc(N)ccc2S1	74.2	n	n	n	n
O=C(C1CCC(CNS(=O)(=O)c2cccc3cccnc23)CC1)N1CCc2ccccc21 (centres undefined)	n	n	n	54.5	n
SMILES	PriA SSB inh	ugtP null kill	RN4220 kill	VHR inh abs	CCHFV vOTU inh
Cc1ccc(CSc2nc3ccsc3c(=O)n2Cc2ccccn2)cc1	n	87	n	n	n
O=Cc1cc2ccccc2nc1SCc1ccc(Cl)c(Cl)c1	n	99	n	n	n
O=C(Nc1ccc2c(c1)CCCN2S(=O)(=O)c1cccs1)c1ccc(Br)o1	n	x	x	x	x
NC(=O)c1c(NC(=O)/C=C/c2ccc([N+](=O)[O-])s2)sc2c1CCCCC2	n	x	x	x	x
O=C(COc1coc(CN2CCN(c3ccccc3)CC2)cc1=O)Nc1ccc(F)cc1	45.6	n	n	x	n
CCC[C@@H](CN1CCC[C@H]1CN1C(N)=NC[C@H]1CC(C)C)N1C[C@@H](Cc2ccccc2)N(CCc2ccc(Cl)c(Cl)c2)C1=N	n	100.1	100.1	x	n
CC(C)c1ccc(NC(=O)CSc2cccc3cccnc23)cc1	n	x	x	x	x
CC[n+]1c(/C=C/N(C)c2ccccc2)oc2ccc(Cl)cc21	n	x	x	n	n
CCn1c(=O)n(CC)c2cc(N3CCCC3)c(NC(=O)c3c(F)cccc3F)cc21	n	n	n	57	n
COc1ccc(CCC(=O)Nc2cc(C)nn2-c2nc3c(cnn3-c3cccc(C)c3C)c(=O)[nH]2)cc1	n	x	x	x	x
O=C(Cc1ccc(NS(=O)(=O)Cc2ccccc2)cc1)NCc1cccs1	n	x	x	x	x
CC(=O)NCCc1nc2ccccc2n1Cc1ccccc1	97.0	n	n	n	n
COc1ccccc1N1C(=O)Cc2ccccc2C1=O	n	n	n	n	30.3
CC=CC(=O)N(CC)c1ccccc1C	x	n	n	x	x
CCc1ccccc1NC1=NCC(=O)N1C1CCCC1	n	n	n	53	n
CN(CCCNC(=O)C1CCC(CNS(=O)(=O)c2ccccc2)CC1)Cc1ccccc1 (centres undefined)	n	n	n	56	n
COc1ccc(NC(=S)NN=C2CC(C)(C)Oc3ccc(O)cc32)cc1	47.2	x	x	x	x
O=S(=O)(NC1CCCCC1N1CCOCC1)c1ccccc1 (centres undefined)	n	x	x	x	x
O=C(c1ccc(CS(=O)Cc2ccc(Cl)cc2)o1)N1CCN(c2ccccc2F)CC1 (centres undefined)	n	99	n	n	n
Cc1cc(-c2nnc(NC(=O)c3cc(C)n(C)n3)o2)n(C)n1	n	x	x	x	x
CCC(NC(=O)c1ccccc1NC(=O)c1ccc(OC)cc1)C(=O)N1CCCC1 (centres undefined)	n	n	n	n	n
CO/N=C(\C(=O)N[C@@H]1C(=O)N2C(C(=O)O)=C(COC(C)=O)CS[C@H]12)c1csc(N)n1	n	x	x	x	x
O=C(NCC(c1ccsc1)N1CCc2ccccc2C1)c1ccccc1F (centres undefined)	n	x	x	x	x
CCCN(CCC)S(=O)(=O)c1ccc(C(=O)NCc2n[nH]c(=S)n2-c2ccc(Cl)c(Cl)c2)cc1	45!	n	n	n	n
O=c1cc(-c2ccccc2Cl)oc2ccc(Br)cc12	n	x	x	x	x
SMILES	PriA SSB inh	ugtP null kill	RN4220 kill	VHR inh abs	CCHFV vOTU inh
CCn1c(C=Cc2ccccc2)nc2ccccc2c1=O	x	n	n	x	x
Nc1nc(Cl)cc(N2CCC(c3cc(-c4ccc(Cl)cc4)n[nH]3)CC2)n1	n	94	n	n	n
COc1cnc(-c2ccccn2)nc1Oc1ccc(F)cc1	109.0	x	x	x	x
Cc1n[nH]c(=O)nc1NN=Cc1cccs1	59	n	n	x	x
CC1CCC/C(=N\NC(=O)COc2ccccc2Cl)C1 (centres undefined)	x	x	x	50.8	n
CC(=O)Nc1cccc(NC(=O)/C=C/c2ccc(S(=O)(=O)N3CCOCC3)cc2)c1	n	n	n	x	n
Cc1ccccc1NC(=S)N/N=C1\CC(C)(C)Oc2ccc(O)cc21	x	x	x	n	n
CCCCc1ccc(NC(=O)c2cc(=O)c(OC)c[nH]2)cc1	n	x	x	x	x
COc1ccc(S(=O)(=O)N(CC(C)C)C2CCS(=O)(=O)C2)cc1OC (centres undefined)	38.3	n	n	x	n
O=C(NCc1nc2ccccc2[nH]1)C1CCN(c2cc(C3CC3)ncn2)CC1	n	x	x	x	x
O=C1CCc2cc(S(=O)(=O)NCC3CCN(S(=O)(=O)C4CC4)CC3)cc3c2N1CC3	39.0	x	x	x	x
Cc1ccc(C)c(S(=O)(=O)NCc2nn(CCN3CCCC3)c(=O)c3ccccc23)c1	n	x	x	x	x
N#Cc1cccc(C(=O)Nc2cnc3ccnn3c2)c1	n	x	x	x	x
O=C(COc1ccc(Cl)cc1Cl)NNC(=S)NC(=O)c1ccco1	n	90	93	n	n
O=C(Nc1nnc(-c2ccco2)o1)C1CC(=O)N(c2ccccc2)C1 (centres undefined)	65	x	x	x	x
O=C(NC(=S)Nc1cccnc1Cl)c1ccc(Cl)cc1	n	88	n	n	n
